Hit rate of the full screen: of about 310,000 compounds, about 14,000 (4.5%) showed an effect of 50% or more. The effect is printed as a negative number. The entries come from a sample that favours strong results as a whole.
Target: human ether-à-go-go-related gene (hERG) potassium channel (human, UniProt Q12809)
Experiment: primary screen, population patch clamp on CHO cells stably expressing hERG; higher = less effect of the substance
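Further: peak tail current of the secondary pulse compared with the same well before compound.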

Sequence of human ether-à-go-go-related gene (hERG) potassium channel (Q12809 whole entry, looked up): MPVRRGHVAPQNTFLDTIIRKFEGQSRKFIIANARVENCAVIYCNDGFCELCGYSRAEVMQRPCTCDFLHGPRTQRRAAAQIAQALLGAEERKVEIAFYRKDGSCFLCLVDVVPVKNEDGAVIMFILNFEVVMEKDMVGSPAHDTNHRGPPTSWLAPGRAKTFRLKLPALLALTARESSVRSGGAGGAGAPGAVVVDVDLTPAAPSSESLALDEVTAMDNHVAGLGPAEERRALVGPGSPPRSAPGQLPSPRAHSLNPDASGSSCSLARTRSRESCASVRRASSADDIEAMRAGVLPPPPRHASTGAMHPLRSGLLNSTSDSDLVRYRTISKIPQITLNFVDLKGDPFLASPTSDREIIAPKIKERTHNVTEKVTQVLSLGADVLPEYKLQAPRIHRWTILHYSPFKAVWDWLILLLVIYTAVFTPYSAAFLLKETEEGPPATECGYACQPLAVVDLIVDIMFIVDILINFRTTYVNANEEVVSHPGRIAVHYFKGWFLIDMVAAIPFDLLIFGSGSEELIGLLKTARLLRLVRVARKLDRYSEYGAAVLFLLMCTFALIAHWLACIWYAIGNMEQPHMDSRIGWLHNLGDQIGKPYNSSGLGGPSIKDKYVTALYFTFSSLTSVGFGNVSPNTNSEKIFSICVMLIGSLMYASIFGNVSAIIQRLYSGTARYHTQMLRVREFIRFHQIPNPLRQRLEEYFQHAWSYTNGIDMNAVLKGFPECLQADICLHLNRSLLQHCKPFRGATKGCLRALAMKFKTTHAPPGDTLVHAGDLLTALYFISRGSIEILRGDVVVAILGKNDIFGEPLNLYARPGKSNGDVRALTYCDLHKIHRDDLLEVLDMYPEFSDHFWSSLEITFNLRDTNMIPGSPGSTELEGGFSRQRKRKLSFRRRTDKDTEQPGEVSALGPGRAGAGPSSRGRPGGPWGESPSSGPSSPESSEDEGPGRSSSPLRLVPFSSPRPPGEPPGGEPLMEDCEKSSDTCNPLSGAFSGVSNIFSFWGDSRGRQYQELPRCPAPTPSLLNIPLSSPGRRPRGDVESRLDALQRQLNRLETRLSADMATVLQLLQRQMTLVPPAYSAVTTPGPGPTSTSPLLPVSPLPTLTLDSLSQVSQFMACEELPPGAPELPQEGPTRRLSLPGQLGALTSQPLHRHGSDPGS

| Structure (SMILES) | hERG current change (%, negative = inhibition) at 10uM [%] |
| --- | --- |
| O=C(CN1CCN(CC(=O)Nc2ccccc2Cl)CC1)Nc1ccc(F)c(F)c1 | -78.2 |
| CN(C(=O)CSc1nc2ccc([N+](=O)[O-])cc2s1)C1CCS(=O)(=O)C1 (centres unmarked) | -55.9 |
| O=C(COC(=O)c1cccc(-n2cnnn2)c1)c1ccccc1 | -4.63 |
| Cc1cccc(C)c1NC(=O)CSc1nnc(CCCCCNC(=O)OC(C)(C)C)o1 | -17.8 |
| CCCOc1ccc(C(=O)Nc2c[nH]c(=O)[nH]c2=O)cc1 | -6.41 |
| COC(=O)CCSc1cc(NCCOC(C)=O)c([N+](=O)[O-])c2nonc12 | -25.6 |
| Cc1ccc(OCC(=O)N2CCN(c3nnc(-c4ccc(C)cc4)c4ccccc34)CC2)cc1 | -49.3 |
| CCc1ccc(NC(=O)c2cnn(-c3ccccc3)c2C)cc1 | 2.7 |
| Cc1cc(C)n(-c2nc(Nc3ccccc3)nc(-n3nc(C)cc3C)n2)n1 | 15.6 |
| Cc1cc(=O)oc2cc(OCC(=O)NC3CCCCC3)ccc12 | -60.7 |
| O=C(NC1CCCc2ccccc21)c1cc(S(=O)(=O)N2CCOCC2)ccc1F (centres unmarked) | 6.48 |
| COc1ccc(NC(=O)c2cn(CCC#N)nc2-c2ccccc2)cc1 | -7.59 |
| O=C(OCC(=O)N1CCc2ccccc2C1)c1cccnc1Cl | -0.321 |
| COc1cccc(SCC(=O)N2CCN(c3ccccc3)CC2)c1 | -1.23 |
| CCN1CCN(CC(=O)Nc2cc(F)ccc2C)CC1 | -46.2 |
| O=C1C(Cc2cccc([N+](=O)[O-])c2)S/C(=N/N=C/c2ccco2)N1c1ccccc1 (centres unmarked) | 2.64 |
| COCCn1c(CN(Cc2ccccc2)Cc2ccccc2)nc2c1c(=O)n(C)c(=O)n2C | -62.8 |
| CCOC(=O)c1c(CN2CCC(C)CC2)n(C)c2cc(Br)c(OC)cc12 | 10.5 |
| COc1ccc(CN(CCNC(=O)CCCCC(=O)NCCN(Cc2ccc(OC)cc2)C(C)C)C(C)C)cc1.Cl | -5.63 |
| Cc1ccc(OCCCCN2CCCCC2)cc1 | -12.1 |
| COC(=O)c1c(C)oc(C)c1S(=O)(=O)N1CCCCC1 | 9.1 |
| CCOC(=O)C1CCN(Cc2ccc(OC)cc2OC)CC1 | -45.2 |
| C=CCNC(=S)N/N=C(\C)c1cccnc1 | 0.787 |
| OCC[C@H]1C[C@@H](O)[C@H](O)[C@]2(Cc3ccccc3CCO2)O1 | -0.537 |
| CCOC(=O)C1CCN(C(=O)CCc2c(C)nc3c(-c4ccc(F)cc4)c(C)nn3c2C)CC1 | -71.1 |
| COc1ccc(S(=O)(=O)N2CCN(c3nc(C)cc(C)n3)CC2)cc1 | 2.96 |
| O=C(O)C(=O)O.OC(CNC1CCCCCCC1)c1ccccc1 (centres unmarked) | 2.95 |

| Structure (SMILES) | hERG current change (%, negative = inhibition) at 10uM [%] |
| --- | --- |
| CN(CCc1ccccn1)Cc1ccc(Cl)c(Cl)c1 | -36.3 |
| CCc1ccccc1NC(=S)NC1CC2CCCC(C1)N2Cc1cccs1 (centres unmarked) | -4.03 |
| Cc1ccc(S(=O)(=O)N(C)c2c(C)ccc(S(=O)(=O)N3CCN(C=O)CC3)c2C)cc1 | -42.8 |
| O=C(COc1ccccc1)N1CCN(c2ncccn2)CC1 | 10.5 |
| COc1ccc(C(CCN2CCCCC2)c2c(OC)cc(OC)c3c(-c4ccccc4)cc(=O)oc23)cc1 (centres unmarked) | -55.1 |
| Clc1ccc2nc(-c3ccc(Br)s3)cn2c1 | 8.14 |
| Cc1c(C=O)cnn1CCC(=O)O | 4.76 |
| CCCC(=O)N1CCN(c2nc3ccc(Br)cc3s2)CC1 | -71 |
| CCC(C)c1ccc(OCC(=O)O)cc1 (centres unmarked) | 11.5 |
| CC(C)CC(=O)O/N=C1\C(=O)N(Cc2ccc(Cl)cc2)c2ccc([N+](=O)[O-])cc21 | -36.1 |
| CS(=O)(=O)Nc1ccc(C(=O)NCCc2ccccc2)cc1 | -69.6 |
| O=C(CSc1nc2ccccc2[nH]1)NCCc1ccc(Cl)cc1 | -20.9 |
| COc1cccc(NC(=O)CCC(=O)Nc2ccc3nc(N4CCOCC4)cc(C)c3c2)c1 | 23.4 |
| CC(C)C(NS(=O)(=O)c1cccs1)C(=O)NCc1ccc2c(c1)OCO2 (centres unmarked) | -12 |
| Nc1nc(CN2CCc3ccccc3C2)nc(Nc2ccccc2)n1 | -51 |
| CCOC(=O)c1c(C)[nH]c(C)c1S(=O)(=O)NCC1CCN(Cc2cccc(F)c2)CC1 | -1.69 |
| COc1ccc(NC(=O)c2cc3c(=O)n4ccccc4nc3n2C)cc1OC | 13.7 |
| CCc1ccc(OCC(=O)N2CCN(Cc3ccc4c(c3)OCO4)CC2)cc1 | -15.9 |
| O=[N+]([O-])c1ccc(Cl)cc1CN1CCCCCC1 | -3.36 |
| Cc1ccc(C(CNS(=O)(=O)c2ccc(Cl)cc2)N2CCN(C)CC2)cc1 (centres unmarked) | -72.8 |
| CCN1CCCC1CNC(=O)c1cc2c(C)nc3ccccc3c2o1 (centres unmarked) | -12 |
| CCOC(=O)C1(CC2CC2)CCN(Cc2cn[nH]c2-c2ccccc2)CC1 | -79.5 |
| O=C(Nc1ccc2c(c1)OCO2)N1CCN(C/C=C/c2ccccc2)CC1 | -15.4 |
| CC(C)CCN1CCN(C/C=C/c2ccco2)CC1CCO (centres unmarked) | -57.1 |
| Cc1c(N=N/C(C(=O)Nc2ccccc2)=C(/O)c2ccccc2)c(=O)n(-c2ccccc2)n1C | 8.85 |
| CCN(CC)CCN(C(=O)c1ccc(Br)s1)c1nc2cc3c(cc2s1)OCCO3.Cl | -1.19 |
